Measurements from PubChem BioAssay.
Calls of active or inactive are those of the source. Unless noted, no rule for the calls is given here.

What was measured:
[1] = tested on: Wnt5a (protein binding on small-molecule microarray); assay: Wnt5a binders on small-molecule microarray, primary screen, biophysical, 635/667 nm fluorescence (AID 1142); conditions: 635 nm fluorescence, higher = more signal;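 also: fluorescence read at 667 nm with signal to noise per printed feature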
[2] = cell viability in Huh7 cells, primary screen, cytotoxicity control for HCV replication inhibitor project, CellTiter-Glo luminescence, basal, 48 h (AID 1143); conditions: Huh7 HCV replicon, higher = more signal, called active from +8 up or from −8 down;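 also: Huh7 hepatoma cells carrying a hepatitis C replication reporter with no stimulus; test concentration not given here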
[3] = P. aeruginosa biofilm formation inhibitors, primary screen, PAO1 strain, BacTiter-Glo luminescence, LB-PBS (AID 1144); conditions: 12 h, higher = more signal
[4] = CREB reporter modulators without forskolin, primary screen, cell-based, PC12, CRE-LacZ reporter, unstimulated (AID 1145); conditions: no forskolin, luminescence, 4.5 h, higher = more signal, called active from +8 up or from −8 down
[5] = CREB reporter modulators under forskolin, primary screen, cell-based, PC12, CRE-LacZ reporter, forskolin-stimulated (AID 1146); conditions: luminescence, 4.5 h, higher = more signal, called active from +8 up or from −8 down;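 also: PC12 cells with 6xCRE LacZ reporter stimulated by forskolin 10 µM; beta-galactosidase reporter signal reflecting CREB driven transcription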
[6] = molecular target: Streptavidin (Streptomyces avidinii) (UniProt P22629); assay: streptavidin binders on small-molecule microarray, primary screen, artefact control for SMM compound annotation, biophysical, 635/667 nm fluorescence (AID 1147); conditions: streptavidin binding, higher = more signal;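 also: signal reflects streptavidin binding to arrayed compounds as a control protein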
[7] = small-molecule binders of probe aInhba, primary screen, biochemical, small-molecule microarray, 635/667 nm fluorescence (AID 1148); conditions: higher = more signal;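 also: score merges 667nm spot fluorescence with signal-to-noise for antibody binding to printed compounds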
Torsin-1A (Homo sapiens) [8] = molecular target: Torsin-1A (Homo sapiens) (UniProt O14656); assay: torsin A binders from cell lysate, primary screen, small-molecule microarray, wild-type, 635/667 nm (AID 1149); conditions: COS7 hTOR1A-WT lysate, 635 nm fluorescence, higher = more signal
Torsin-1A (Homo sapiens) [9] = molecular target: Torsin-1A (Homo sapiens) (UniProt O14656); assay: small-molecule binders of mutant TOR1A in lysate, primary screen, cell lysate, small-molecule microarray, COS7 lysate, 635/667 nm fluorescence (AID 1150); conditions: COS7 hTOR1A mutant lysate, 635 nm fluorescence, higher = more signal;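 also: score pools 667 nm emission and signal to noise measuring lysate protein binding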
[10] = tested on: Sonic hedgehog protein (Shh); assay: small-molecule binders of Shh protein, primary screen, biochemical, small-molecule microarray, 635/667 nm fluorescence (AID 1151); conditions: small-molecule microarray binding, 635 nm fluorescence; higher = more signal;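 also: Shh protein binding to compounds spotted on small-molecule microarray slides; score combines spot fluorescence intensity with signal-to-noise across triplicate slides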

Streptavidin (Streptomyces avidinii), sequence (P22629 whole entry, looked up): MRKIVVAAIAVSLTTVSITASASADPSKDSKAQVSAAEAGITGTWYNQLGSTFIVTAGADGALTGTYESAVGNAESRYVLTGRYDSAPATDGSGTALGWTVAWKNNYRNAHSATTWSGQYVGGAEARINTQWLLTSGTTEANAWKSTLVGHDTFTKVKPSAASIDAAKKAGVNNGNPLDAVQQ
Torsin-1A (Homo sapiens), sequence (O14656 whole entry, looked up): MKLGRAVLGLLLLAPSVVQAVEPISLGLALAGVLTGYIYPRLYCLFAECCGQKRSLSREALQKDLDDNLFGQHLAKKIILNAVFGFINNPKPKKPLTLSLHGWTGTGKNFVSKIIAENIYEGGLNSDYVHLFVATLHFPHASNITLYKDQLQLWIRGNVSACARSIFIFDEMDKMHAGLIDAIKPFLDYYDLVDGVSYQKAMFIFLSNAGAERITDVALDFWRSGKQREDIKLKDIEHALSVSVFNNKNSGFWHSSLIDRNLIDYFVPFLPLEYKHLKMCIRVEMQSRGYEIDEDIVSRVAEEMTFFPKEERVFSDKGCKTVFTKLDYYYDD

SMILES	composite z-score [1]	z-score [2]	z-score [3]	z-score [4]	z-score [5]	composite z-score [6]	composite z-score [7]	composite z-score (Torsin-1A (Homo sapiens) [8])	composite z-score (Torsin-1A (Homo sapiens) [9])	composite z-score [10]
COC(=O)[C@@H]1N=C(c2ccc(OCCCO)cc2)O[C@@H]1C	0.186	0.0511 (inactive)	-0.123 (inactive)	-0.31 (inactive)	0.421 (inactive)	-0.69	0.0225	0.0429	-0.425	0.369
CC(C)N1C(=O)C[C@@](C(=O)NC2CC2)(c2ccc([N+](=O)[O-])cc2)[C@H]1c1ccc(CO)cc1	-0.0471	-4.5 (inactive)	-0.0956 (inactive)	1.82 (inactive)	-0.673 (inactive)	-0.677	-0.252	-1.39	1.4	-0.161
COc1ccc(C#Cc2ccc3c(c2)[C@]2(C(=O)N3)[C@H](C(=O)O)[C@H]3C(=O)O[C@H](c4ccccc4)[C@H](c4ccccc4)N3[C@@H]2c2ccc(O)cc2)cc1	0.0637	-4.48 (inactive)	-0.563 (inactive)	0.0653 (inactive)	-0.332 (inactive)	-0.31	-0.0313	0.269	0.578	-0.454
COC(=O)C1(CC(C)C)C=C2C(=C(c3ccccc3)C(=O)C2C)CN1 (stereo not given)	0.894	-0.207 (inactive)	0.279 (inactive)	0.966 (inactive)	1.64 (inactive)	0.246	0.613	-0.0212	1.3	1.75
N#Cc1ccc(NN2C(C(O)c3ccc(Br)cc3)C=CC3C(=O)N(c4ccccc4)C(=O)C32)cc1 (stereo not given)	0.395	-0.35 (inactive)	-1.3 (inactive)	0.0535 (inactive)	-0.36 (inactive)	0.843	0.222	0.441	0.604	0.834
CCOC(=O)C[C@H]1[C@H](OC(=O)c2ccc(C(=O)c3ccccc3)cc2)[C@@H](NC(=O)c2ccc(-c3ccccc3)cc2)c2cc(OCCCO)ccc2N1C(=O)Cc1ccc(OC)cc1	0.0266	0.128 (inactive)	-0.271 (inactive)	-0.0989 (inactive)	-0.539 (inactive)	0.324	0.0569	-0.0633	0.022	-0.235
CCC#CCN(Cc1ccccc1Br)[C@H](/C=C/C1CC1)[C@@H](O)Cc1ccccc1	-0.679	-2.43 (inactive)	-1.23 (inactive)	2.67 (inactive)	-0.835 (inactive)	-0.529	-0.154	-0.806	0.0257	-0.643
CCOC(=O)C1=C[C@@H](C(C)C)N(S(=O)(=O)c2ccc(C)cc2)[C@H]1c1ccc(C(F)(F)F)cc1	0.418	-3.82 (inactive)	0.803 (inactive)	0.939 (inactive)	-1.13 (inactive)	0.908	-0.12	0.505	0.682	0.217
O=c1cccc(-c2ccc([N+](=O)[O-])cc2)o1	0.105	-1.88 (inactive)	-0.982 (inactive)	-0.882 (inactive)	0.61 (inactive)	0.315	0.165	-0.0842	0.376	2.19
CCOC(=O)C[C@H]1[C@H](OC(=O)Cc2ccc3c(c2)OCO3)[C@@H](NC(=O)c2ccc3ccccc3n2)c2cc(OCCCO)ccc2N1C(=O)c1ccc2ccccc2n1	0.593	-1.23 (inactive)	-1.4 (inactive)	6.51 (inactive)	-1.03 (inactive)	0.363	-0.128	0.451	0.339	0.301
C=CC[C@@]1(C(=O)NCCCOC)N=C(c2ccc(OCCCO)cc2)O[C@@H]1c1ccccc1	0.452	-1.92 (inactive)	0.305 (inactive)	1.51 (inactive)	-0.68 (inactive)	0.428	0.771	0.478	1.3	-0.499
CCCC[C@@H](O)C1=C(COC)C[C@H]2C(=O)N(C)C(=O)[C@H]2[C@H]1CO	0.0849	-1.61 (inactive)	-1.55 (inactive)	-0.0581 (inactive)	-1.18 (inactive)	0.45	-0.128	0.32	0.227	0.882
CCCC[C@@H](O)C1=C(COc2ccccc2)C[C@H]2C(=O)N(Cc3ccccc3)C(=O)[C@H]2[C@H]1CO	-0.143	-2.03 (inactive)	0.436 (inactive)	7.39 (inactive)	-0.695 (inactive)	-0.0098	-0.239	-0.152	0.107	0.491
C=CC[C@@H](OC(=O)Nc1ccc(OC)cc1)c1ccc(O)c(F)c1	-0.115	-4.67 (inactive)	-0.933 (inactive)	2.26 (inactive)	10.1 (active)	-0.716	-0.106	-0.0579	0.327	0.174
COc1cc2c(cc1O)C(c1ccc(CN3CCCC3)cc1)N(Cc1cc3c(cc1Br)OCO3)CC2 (stereo not given)	-0.116	-3.59 (inactive)	-0.587 (inactive)	0.389 (inactive)	-0.0519 (inactive)	0.881	-0.128	-0.231	0.513	-1.01
